Drawing on PubChem BioAssay AID1210 (NMMLSC, 2008), this text covers inhibition for 43 compounds.

Activity calls are given as the source filed them.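 Rule for the calls: active = blocks over 70% of labeled estradiol binding at 10 µM, or over a set limit at 100 nM; inactive = the rest.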

The target in this assay is Estrogen receptor beta (Homo sapiens) (UniProt Q92731). The assay can be described thus: ERbeta ligand binders by competition, primary screen, cell-based, Cos7 ERbeta-GFP, flow cytometry (AID 1210).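 Note: 0% = DMSO vehicle wells and 100% = complete loss of labeled estradiol signal.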 The following applies: fluorescent estrogen binding, stronger effect = higher value. For orientation: A flow cytometer gives signals particle by particle.
Chain of Estrogen receptor beta (Homo sapiens) (Q92731 whole entry, looked up): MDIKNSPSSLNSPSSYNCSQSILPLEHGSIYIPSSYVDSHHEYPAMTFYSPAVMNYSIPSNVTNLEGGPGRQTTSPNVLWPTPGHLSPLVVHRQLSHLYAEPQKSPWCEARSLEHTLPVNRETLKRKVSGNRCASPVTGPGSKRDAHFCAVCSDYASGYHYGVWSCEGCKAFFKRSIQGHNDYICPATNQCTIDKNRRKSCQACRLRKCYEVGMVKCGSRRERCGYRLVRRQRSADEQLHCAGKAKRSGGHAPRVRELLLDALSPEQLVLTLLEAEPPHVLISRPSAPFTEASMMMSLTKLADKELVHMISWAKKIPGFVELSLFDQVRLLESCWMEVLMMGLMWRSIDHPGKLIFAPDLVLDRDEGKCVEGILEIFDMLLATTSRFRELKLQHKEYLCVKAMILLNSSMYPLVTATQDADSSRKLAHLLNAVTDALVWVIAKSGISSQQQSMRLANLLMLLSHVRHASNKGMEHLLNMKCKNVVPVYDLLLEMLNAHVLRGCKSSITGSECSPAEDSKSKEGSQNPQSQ
[1] abbreviates: ligand binding inhibition, at 0.1 µM.

In general, inhibition refers to the drop in the measured response relative to a control, in per cent. In the case of `Cc1oc(-c2ccc(Cl)cc2)cc1-c1nn2c(-c3ccoc3C)nnc2s1`, the inhibition is, setting by setting: (at 10 µM) 57% (inactive); under setting [1], 29%.

Take `COc1ccc(OC)c(NC(=O)CSc2nc3ccccc3c3nc4ccccc4n23)c1`: the inhibition runs as follows: (at 10 µM) 70% (inactive); under setting [1], 16%.

Take `COC(=O)C1=C(O)/C(=C\c2ccc(CNC(=O)C(=O)Nc3ccc(C)c(C)c3)o2)N=C1C`: the inhibition is 42% (inactive) (at 10 µM) and 20% under setting [1].

Take `COc1ccc(C2Nc3ccccc3C(=O)N2c2ccc(F)cc2)cc1CSc1ccccn1` (stereo unspecified): the inhibition was 6% (inactive) (at 10 µM) and 30% under setting [1].

Take `CC1CCc2c(sc(NC(=O)c3ccc(Cn4cc([N+](=O)[O-])cn4)o3)c2C#N)C1` (stereo unspecified): the inhibition is 19% (inactive) (at 10 µM) and 58% under setting [1].

On to `CCOc1ccc(C2C3=C(Nc4nc(N)[nH]c(=O)c42)c2ccccc2C3=O)cc1` (stereo unspecified), for which the inhibition (at 10 µM) was 22% (inactive) and the inhibition under setting [1] was found to be 39%.

Consider `Cc1ccccc1OCC1Cc2c(nc(N)c(C#N)c2N)O1` (stereo unspecified), for which the inhibition runs as follows: (at 10 µM) 25% (inactive); under setting [1], 11%.

For `O=C(COC(=O)CCOc1ccccc1)NCc1ccco1`, the inhibition is 54% (inactive) (at 10 µM) and 37% under setting [1].

With `COc1ccc(C2CC(=O)Nc3ccccc3S2(=O)=O)cc1OC` (stereo unspecified), the inhibition by setting is: (at 10 µM) 5% (inactive); under setting [1], 20%.

Regarding `CC(=O)c1ccc(NC(=S)N2CCCC(CO)C2)cc1` (stereo unspecified), the inhibition was 49% (inactive) (at 10 µM) and 13% under setting [1].

`CCOC(=O)Cc1cc(=O)n2[nH]c(-c3ccc(C)cc3)cc2n1`: the inhibition runs as follows: (at 10 µM) 19% (inactive); under setting [1], 15%.

As to `CCCSC1=N/C(=C\C=C\c2ccco2)C(=O)S1`, the inhibition is 47% (inactive) (at 10 µM) and 31% under setting [1].

Consider `O=C(CSc1ccc(Cl)cc1)c1ccco1`, for which the inhibition (at 10 µM) was 14% (inactive) and the inhibition under setting [1] was determined as 53%.

For `CC1(C)N=C(N)N=C(N)N1c1ccc(C(=O)O)cc1`, the inhibition is, setting by setting: (at 10 µM) 22% (inactive); under setting [1], 11%.

With `Cc1cc(C(=O)Nc2sc3c(c2C#N)CCC3)no1`, the inhibition (at 10 µM) was 46% (inactive) and the inhibition under setting [1] was determined as 23%.

Consider `CN(c1ccccc1C(=O)O)S(=O)(=O)c1ccc2c3c(cccc13)C(=O)N2`, for which the inhibition reads like this: (at 10 µM) 0% (inactive); under setting [1], 6%.

With `O=C(CSc1nnc(-c2ccc(O)cc2)n1Cc1ccccc1)NNC(=O)c1ccc(Br)cc1`, the inhibition runs as follows: (at 10 µM) 31% (inactive); under setting [1], 30%.

Consider `CCOc1cc(C2CC(=O)c3c(ccc4ccccc34)N2)ccc1O` (stereo unspecified), for which the inhibition (at 10 µM) is 19% (inactive) and the inhibition under setting [1] is 8%.

As to `O=C(Nc1cccc(-c2cn3cccnc3n2)c1)c1ccc2c(c1)OCO2`, the inhibition (at 10 µM) was 26% (inactive) and the inhibition under setting [1] is 48%.

Consider `Cn1ccnc1SCC(=O)Nc1ccc2nc(SCC(=O)NC3CC3)sc2c1`, for which the inhibition was 46% (inactive) (at 10 µM) and 38% under setting [1].

Turning to `Cc1ccc2[nH]c(=O)c(C3C(C#N)=C(N)Oc4c3ccc3cccnc43)cc2c1` (stereo unspecified), the inhibition is 44% (inactive) (at 10 µM) and 24% under setting [1].

`Cc1ccc2c(Cl)cc(Cl)c(OCC(=O)NCc3ccco3)c2n1`: the inhibition is, setting by setting: (at 10 µM) 29% (inactive); under setting [1], 38%.

With `Oc1ccc(-c2cn3c(n2)SCC3)cc1O`, the inhibition is, setting by setting: (at 10 µM) 33% (inactive); under setting [1], 22%.

Take `Cc1cc(O)ccc1C1(c2ccc(O)cc2C)OC(=O)c2ccccc21`: the inhibition is 36% (inactive) (at 10 µM) and 10% under setting [1].

Take `O=C(Cc1cccs1)Nc1ccc(S(=O)(=O)Nc2ncccn2)cc1`: the inhibition by setting is: (at 10 µM) 62% (inactive); under setting [1], 1%.

Regarding `COc1cc(/C=N/N2CCN(C3c4ccccc4-c4ccccc43)CC2)ccc1O`, the inhibition (at 10 µM) was 39% (inactive) and the inhibition under setting [1] was determined as 10%.

Consider `O=C(O)C1CSC(c2coc3ccccc3c2=O)N1` (stereo unspecified), for which the inhibition runs as follows: (at 10 µM) 26% (inactive); under setting [1], 46%.

As for `CSc1nc2c(c(=O)[nH]1)C(c1cccs1)C1=C(CCCC1=O)N2` (stereo unspecified), the inhibition is 71% (active) (at 10 µM) and 33% under setting [1].

Take `CCc1ccc(NC(=O)c2noc3c2CCC3)cc1`: the inhibition was 8% (inactive) (at 10 µM) and 22% under setting [1].

`COc1ccc(C)cc1-n1nnnc1SCC(=O)NC(=O)NCc1ccco1`: the inhibition by setting is: (at 10 µM) 61% (inactive); under setting [1], 12%.

`CCOc1cccc2cc(-c3cn4cc(C)ccc4n3)c(=O)oc12`: the inhibition was 27% (inactive) (at 10 µM) and 16% under setting [1].

On to `CN(C)C(=O)c1ccc2c(c1)C1C3CCC(C3)C1C(c1ccccc1)N2` (stereo unspecified), for which the inhibition was 0% (inactive) (at 10 µM) and 51% under setting [1].

Regarding `COc1ccc(/C=N/NC(=O)c2nc(-c3ccccc3)n(-c3ccccc3)n2)c(O)c1`, the inhibition (at 10 µM) is 45% (inactive) and the inhibition under setting [1] turned out to be 33%.

For `CCOC(=O)c1ccc(NC(=O)CSc2nc(C)cc(=O)[nH]2)cc1`, the inhibition by setting is: (at 10 µM) 30% (inactive); under setting [1], 2%.

For the compound `Nc1ccc2nc(CN3CCOCC3)[nH]c2c1`, the inhibition runs as follows: (at 10 µM) 6% (inactive); under setting [1], 47%.

As for `N#Cc1ccc(-c2cccnc2)nc1SCC(=O)Nc1sc2c(c1C#N)CCC2`, the inhibition was 0% (inactive) (at 10 µM) and 10% under setting [1].

`Cc1cccc(N2CSC3=C(C#N)C(c4ccc(C)o4)CC(=O)N3C2)c1` (stereo unspecified): the inhibition runs as follows: (at 10 µM) 35% (inactive); under setting [1], 21%.

Regarding `Cc1cc(C)cc(OCC(=O)Nc2ccc(N3CCCC3)cc2)c1`, the inhibition runs as follows: (at 10 µM) 71% (active); under setting [1], 37%.

With `COc1ccccc1N1CCN(C(=O)c2ccc3nc(-c4ccco4)c(-c4ccco4)nc3c2)CC1`, the inhibition runs as follows: (at 10 µM) 60% (inactive); under setting [1], 11%.

`CCN1CCN(Cc2c(O)c(Cl)cc3c(C)cc(=O)oc23)CC1`: the inhibition (at 10 µM) is 31% (inactive) and the inhibition under setting [1] was determined as 8%.

As for `CN=c1scc(C)n1/N=C/c1ccc(O)cc1O`, the inhibition was 58% (inactive) (at 10 µM) and 6% under setting [1].

Regarding `Cc1ccc(C)c(SCC(=O)OCC(=O)c2ccco2)c1`, the inhibition reads like this: (at 10 µM) 50% (inactive); under setting [1], 57%.

Regarding `O=c1cc(O)c2sc(Nc3ccc(F)cc3)nc2[nH]1`, the inhibition (at 10 µM) is 8% (inactive) and the inhibition under setting [1] was found to be 9%.
